Test results as given in PubChem BioAssay (EPA / NIEHS).
Calls of active or inactive are those of the source. The calls were made as follows: active = hit-call score of the fitted dose curve at least 0.9, where 1 is the maximum; inactive = score below 0.9.

read-out: Transforming Growth Factor (TGFB1), TGFB1 (gene 7040); assay: LTEA_HepaRG_TGFB1: Life Technologies and Expression Analysis (LTEA) Assay for Transforming Growth Factor (TGFB1) Transporter using HepaRG (AID 2283533); details: mRNA level, 48 h; actives raise or lower the signal
Description: LTEA_HepaRG is a cell based, multiplexed-readout assay that uses HepaRG, a human liver cell line, with measurements taken at 48 hours after chemical dosing on a 96-well plate.LTEA_HepaRG_TGFB1 is one of 102 assay component(s) measured in the LTEA HepaRG cell culture assay. It is a marker of Cell proliferation, survival, death.Data from the assay component LTEA_HepaRG_TGFB1 was analyzed into 1 endpoint. This assay endpoint, LTEA_HepaRG_TGFB1, was analyzed with bidirectional fitting relative to DMSO as the negative control and baseline of activity. Using a type of inducible reporter, measures of mRNA induction for gain or loss-of-signal activity can be used to understand regulation of transcription factor activity. To generalize the intended target to other relatable targets, this assay endpoint is annotated to the growth factor intended target family, where the subfamily is transforming growth factor beta.
A total of 1060 chemcials from the ToxCast library were tested in eight-point concentration-response experiments. Cell culture and cytotoxicity assays were conducted at Thermo Fisher Scientific's Custom Services facility (Madison, WI). A single lot of human HepaRG cells (Thermo Fisher Scientific, Frederick, MD) was used for the cell culture experiments. 96-well format collagen type I coated plates of human HepaRG cells were prepared using established methods. Briefly, cryopreserved HepaRG cells were thawed, plated at a density of approximately 100,000 cells/well in HepaRG Thaw, Plate, and General Purpose media (HPRG770, Thermo Fisher Scientific), and incubated for 48 hours. 0.5% DMSO was selected as vehicle control to balance the requisite need of DMSO in HepaRG cultures to maintain differentiation (for example, baseline metabolism, proportions of hepatocytes vs. cholangiocytes), while enabling further hepatic receptor pathway activation (for example, PXR and CAR) in response to chemical exposure. 48 hours after plating, the culture medium was replaced with HepaRG Serum-Free Incudtion Media. Cells were exposed to each test chemical in duplicate and maintained in CO2 incubators for another 48 hours. Chemical plates were thawed to room temperature and 200x concentrations of treatment groups were prepared. 8-point conentration-reponse curves were made with the highest exposure at 100 uM, followed by half-log dilutions, all in 0.5% DMSO. Each test plate contained variouse controls, induction positive controls (1mM phenobarbital), cytotoxicity positive controls ([…] aflatoxin B1), vehicle controls (0.5% DMSO), and total lysis controls (0.5% DMSO). Cell morphology images were taken using an Essen IncuCyte FLR automated microscope, with six 96-well plates imaged in about 24 minutes. Images were captured and exported and JPEG files. Spent culture media was transfered to black-well plates for the LDH assay, and remaining media was sorted at -80 C for later use. Cells were treated with RLT buffer and frozen until shipped for gene expression analysis. Total RNA was isolated from the cell suspension in 75 uL of Buffer RLT (Qiagen, Germantown, MD 20874) by Quintiles/Expression Analysis (Durham, NC) using a custom isolation procedure. Total RNA from each plate well was transferred to a preamplification plate. Fluidigm's 96.96 Dynamic ArrayTM (Fluidigm, Amsterdam, the Netherlands) technology was used for gene expression analyses by quantitative reverse transcription polymerase chain reaction (qRT-PCR, performed by Quintiles/Expression Analysis, Durham, NC)89. Standard TaqManTM Assays (Applied Biosystems/ThermoFisher Scientific, Foster City, CA) were used to assess the expression of 93 genes selected based on their selectivity and sensitivity to important hepatic receptors known to be modulated by environmental chemicals; importance in human hepatocyte functionality; and hepatotoxicity. […]

Compound | outcome | AC50
CC(C)(C)OOC(=O)c1ccccc1 | inactive | 
CCCCCCCCn1sccc1=O | inactive | 
CCOc1cccc(C2(N3CCN(c4ccccc4)CC3)CCC(C)CC2)c1 (stereo not given) | inactive | 
CCC(C)c1ccc(O)cc1 (stereo not given) | inactive | 
CCCCCCCCCCCCCN1CC(C)OC(C)C1 (stereo not given) | inactive | 
CS(=O)(=O)NC(=O)c1cc(Oc2ccc(C(F)(F)F)cc2Cl)ccc1[N+](=O)[O-] | inactive | 
CO[C@@H]1[C@H](OC(=O)NC(=O)CCl)CC[C@]2(CO2)[C@H]1[C@@]1(C)O[C@@H]1CC=C(C)C | inactive | 
CC(C)(O)c1cnn2c(-c3ccc(F)c(-c4c(F)cccc4C#N)c3)cnc2n1 | inactive | 
CC(C)(C)C(O)(CCc1ccc(Cl)cc1)Cn1cncn1 (stereo not given) |  | 50 µM (active)
c1ccc(N=Nc2ccccc2)cc1 | inactive | 
CCC[CH2][Sn]([Cl])([CH2]CCC)[CH2]CCC | inactive | 
Clc1ccc(C(c2ccc(Cl)cc2)C(Cl)Cl)cc1 | inactive | 
OCCCl | inactive | 
CN(C)[C@@H]1C(=O)C(C(N)=O)=C(O)[C@@]2(O)C(=O)C3=C(O)c4c(O)cccc4[C@@](C)(O)[C@H]3C[C@@H]12 | inactive | 
CC(C)(OOC(C)(C)c1ccccc1)c1ccccc1 | inactive | 
Nc1ccc(Cc2ccc(N)cc2)cc1 | inactive | 
CCOC(=O)[C@]1(c2ccccc2)Oc2ccccc2[C@@H]1N | inactive | 
O=C(Nc1ccccc1)c1ccccc1I |  | 50 µM (active)
c1ccc2c(c1)oc1ccccc12 | inactive | 
CCCSC(=O)N(CCC)CCC | inactive | 

Compound | outcome | AC50
O=P(OCCCl)(OCCCl)OCCCl | inactive | 
ClC1=C(Cl)[C@]2(Cl)[C@H]3[C@H]([C@@H]4C=C[C@H]3C4)[C@@]1(Cl)C2(Cl)Cl | inactive | 
O=C(N[C@H](c1ccccc1)[C@@H]1CN2CCC1CC2)c1c(Cl)ccc(C(F)(F)F)c1Cl |  | 46.2 µM (active)
Cc1cccc(N)c1N | inactive | 
CCCCCCCCOC(=O)c1ccc(C(=O)OCCCCCCCC)c(C(=O)OCCCCCCCC)c1 | inactive | 
OCCCBr | inactive | 
OCCOCCO | inactive | 
C1=Cc2cccc3cccc1c23 | inactive | 
C=CCc1ccc2c(c1)OCO2 | inactive | 
Oc1ccccc1Cl | inactive | 
O=[N+]([O-])C(Br)(CO)CO | inactive | 
Brc1ccc(Oc2ccccc2)cc1 | inactive | 
CCCCC(CC)COC(=O)c1ccc(C(=O)OCC(CC)CCCC)c(C(=O)OCC(CC)CCCC)c1 (stereo not given) | inactive | 
CN(C)c1ccccc1 | inactive | 
ClC1=C(Cl)C2(Cl)C3C(Cl)C=CC3C1(Cl)C2(Cl)Cl (stereo not given) | inactive | 
Clc1ccc(Cl)c(Cl)c1 | inactive | 
C[N+](C)(C)CC1CO1 (stereo not given) | inactive | 
CN(C)C(=O)Nc1ccc(Cl)cc1 | inactive | 
C[C@]12C=CC3=C4CCC(=O)C=C4CC[C@H]3[C@@H]1CC[C@@H]2O | inactive | 
CCN(CC)CCO | inactive | 
